Compound activity as filed in PubChem.
In the library only some 1.6% were active in any assay of this set; here they are far more common.
KCNQ2 enhance = potentiators of rat KCNQ2 potassium channel. O88943. CHO-K1 KCNQ2, FluxOR thallium flux fluorescence; hits give high values. B-score at 10 µM. 310,000 compounds, 0.54% hits. AID 2239;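 active = fluorescence ratio B-score at least 3 SD of library B-scores, with initial fluorescence B-score within 3 of them, cut at about 5.3 in these data; same plate scores as AID 2156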;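 also: B-score of peak minus minimum over baseline fluorescence ratio after K+ and Tl+ stimulus; positive B-score means potentiation of KCNQ2 with more thallium influx and brighter signal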
Target sequence (O88943 whole entry, looked up): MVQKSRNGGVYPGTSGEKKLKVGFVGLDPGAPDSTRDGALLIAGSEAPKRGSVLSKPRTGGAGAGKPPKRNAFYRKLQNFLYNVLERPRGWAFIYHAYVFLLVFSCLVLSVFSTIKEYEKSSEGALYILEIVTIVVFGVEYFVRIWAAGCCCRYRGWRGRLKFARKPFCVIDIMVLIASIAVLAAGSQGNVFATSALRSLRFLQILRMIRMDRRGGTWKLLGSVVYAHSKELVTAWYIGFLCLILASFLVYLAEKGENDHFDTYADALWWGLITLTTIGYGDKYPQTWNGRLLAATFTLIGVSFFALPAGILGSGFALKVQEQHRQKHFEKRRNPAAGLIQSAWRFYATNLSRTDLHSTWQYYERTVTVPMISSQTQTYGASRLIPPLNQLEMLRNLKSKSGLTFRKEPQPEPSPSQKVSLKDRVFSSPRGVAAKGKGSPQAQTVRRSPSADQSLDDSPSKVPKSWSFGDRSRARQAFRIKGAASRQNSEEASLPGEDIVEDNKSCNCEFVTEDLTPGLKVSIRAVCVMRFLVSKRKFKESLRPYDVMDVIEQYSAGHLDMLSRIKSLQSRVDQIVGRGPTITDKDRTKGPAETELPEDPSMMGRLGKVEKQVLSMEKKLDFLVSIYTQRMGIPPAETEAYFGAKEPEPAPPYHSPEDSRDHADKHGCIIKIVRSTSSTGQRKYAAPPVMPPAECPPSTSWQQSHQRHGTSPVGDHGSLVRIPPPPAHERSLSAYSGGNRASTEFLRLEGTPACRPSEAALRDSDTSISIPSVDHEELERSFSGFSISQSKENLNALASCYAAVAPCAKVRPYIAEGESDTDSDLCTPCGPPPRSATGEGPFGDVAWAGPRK
KCNQ2 block = inhibitors of rat KCNQ2 potassium channel; CHO-K1 KCNQ2, FluxOR thallium flux, 20 min; hits give low values; B-score at 10 µM; 310,000 compounds, 1.1% hits; AID 2156;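 active = fluorescence ratio B-score at most minus 3 library SDs, with starting brightness B-score within 2 library SDs, cut at about -5.5 in these data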
Kir21 conf inh = confirmation of mouse Kir2.1 potassium channel inhibitors; shares compounds with KCNQ2 enhance; Kir2.1-expressing cells, FluxOR thallium flux fluorescence; hits give low values; Tl flux remaining, % of negative control (hits give low values), % at 10 µM; 2,300 compounds, 41% hits;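 active = Primary-screen hit whose thallium flux fell at least 3 control SD below untreated wells in both duplicates, with normal baseline fluorescence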;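 also: 0% = blank wells without stimulus and 100% = stimulated no-compound controls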
HEK293 Tl flux = alters thallium flux in parental HEK293 cells, Kir2.1 counter-screen; shares compounds with KCNQ2 enhance; FluxOR thallium flux fluorescence; 0% = unstimulated blank wells; FluxOR signal as % of negative control (100 = no effect), % at 10 µM; 2,300 compounds, 19% hits;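 active = dye signal at least 3 control SD above or below untreated wells in both duplicates, raw fluorescence within 3, either direction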;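 also: percent is based on the flux ratio of peak minus minimum fluorescence over baseline F0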
CHO-K1 ctr = parental CHO-K1 activity in KCNQ2 potentiator counter-screen; shares compounds with KCNQ2 enhance; AID 2282; parental CHO-K1 cells, FluxOR thallium flux fluorescence; zero = vehicle mean+3SD, 100% = vehicle-minus-blank window; activity increase over 3SD of controls, % at 10 µM; 1,200 compounds, 43% hits;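 active = signal rise of at least 3 SD above the untreated control mean, in both duplicate wells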;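 also: counter screen of KCNQ2 potentiator hits so any rise reflects channel-independent effects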
KCNQ1 sel pot = selectivity of KCNQ2 potentiators: effect on human KCNQ1. shares compounds with KCNQ2 enhance. CHO KCNQ1 stable, FluxOR thallium flux fluorescence; beyond 3SD, as % of vehicle-control signal. activation over 3SD threshold, % at 10 µM. 1,200 compounds, 28% hits;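 active = fluorescence ratio rise of at least 3 SD of vehicle wells above their mean, in both replicate wells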;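 also: 0% = vehicle mean plus 3 SD and 100% = vehicle minus unstimulated blank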
KCNQ2 pot confirm = confirmation of rat KCNQ2 potassium channel potentiators | shares compounds with KCNQ2 enhance | AID 2287 | potentiation, less the hit threshold, % at 10 µM | CHO-KCNQ2 cells, FluxOR thallium flux fluorescence | 1,200 compounds, 68% hits;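 active = fluorescence ratio rising 3 SD or more over the vehicle control mean in both replicates, plus primary screen hit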;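 also: peak minus minimum thallium fluorescence divided by baseline after K/Tl stimulus; 0% = vehicle mean plus 3 SD and 100% = vehicle minus unstimulated blank difference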
Kir21 spec = mouse Kir2.1 off-target activity of KCNQ2 potentiators | shares compounds with KCNQ2 enhance | HEK293 Kir2.1, FluxOR thallium flux fluorescence | activity over 3SD threshold, % at 10 µM | 1,200 compounds, 2% hits | AID 2345;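 active = fluorescence ratio rise of at least 3 SD above the vehicle-control mean, seen in both replicates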;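 also: 0% = vehicle mean plus 3 SD and 100% = vehicle minus no-stimulus blank window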
KCNQ2 W236L MoA = KCNQ2 potentiators acting on retigabine-insensitive rat KCNQ2 W236L mutant. shares compounds with KCNQ2 enhance. CHO KCNQ2-W236L, automated patch clamp current. current increase over 3SD of negative controls (%), hits give high values, % at 25 µM. 940 compounds, 10% hits. AID 2558;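 active = current increase at least 3 SD of the untreated controls above them in both duplicate recordings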
* marks the source's active call; other numbers are inactive results; i = inactive; / = no result shown.

SMILES	KCNQ2 enhance	KCNQ2 block	Kir21 conf inh	HEK293 Tl flux	others
CCOC(=O)c1cnc2c(C)cccc2c1NCCc1ccc(OC)c(OC)c1	/	i	i	i
O=C(N/N=C1/C(=O)c2cccc3cccc1c23)c1ccc(Cl)cc1	10*	i	i	213%*	CHO-K1 ctr=46*;KCNQ1 sel pot=37*;KCNQ2 pot confirm=14*;Kir21 spec=-28;KCNQ2 W236L MoA=i
CN(c1ccccc1)S(=O)(=O)c1cccc(NC(=O)C2CC(=O)N(Cc3ccccc3)C2)c1 (stereo not drawn)	1.6	i	/	/
O=C(CN(Cc1ccc(F)cc1)C(=O)c1csnn1)NC1CCCC1	/	i	/	/
Cc1ccc(-n2cc(-c3ccccc3)c3c(N4CCOCC4)ncnc32)cc1	/	i	/	/
Cc1ccc(S(=O)(=O)N2CCC(=O)N(C(COCc3cccc(Cl)c3)Cc3ccccc3)CC2)cc1 (stereo not drawn)	/	i	/	/
O=C(NCc1ccccc1Cl)C(=O)c1cn(CC(=O)N2CCOCC2)c2ccccc12	/	i	/	/
CC(=O)Nc1cccc(NC(=O)c2cc(-c3cccnc3)nc3ccc(Br)cc23)c1	/	i	/	/
COC(=O)c1cc(S(=O)(=O)Nc2cccc(C)c2C)cn1C	/	i	/	/
CCCCNC(=S)N(CCO)Cc1cc2cc3c(cc2[nH]c1=O)OCCO3	0.21	i	/	/
COc1ccc(N2CCN(CCCNC(=O)C(=O)c3c(C)n(C)c4ccccc34)CC2)cc1	/	i	/	/
Cc1cc(C)cc(OCC(O)CN2CC(C)OC(C)C2)c1 (stereo not drawn)	0.08	i	/	/
Cc1ccccc1OCC(=O)Nc1cccc(Cl)c1C	0.3	i	/	/
Nc1nc2ccccc2n1CCOc1ccc(Br)cc1	/	i	20%*	130%*
O=C(Nc1ccc(Oc2cccnc2)cc1)C1CCN(Cc2cc(Cl)ccc2O)CC1	1	i	/	/
CC(C)(C)c1ccc(OCC(=O)Nc2ccncc2)c(Br)c1	5.6*	i	i	i	CHO-K1 ctr=-20;KCNQ1 sel pot=-11;KCNQ2 pot confirm=-2;Kir21 spec=-28;KCNQ2 W236L MoA=i
COc1cc(NC(=O)C(Cc2ccccc2)n2cccc2)cc(OC)c1 (stereo not drawn)	/	i	/	/
COc1ccccc1Nc1ccc(NS(=O)(=O)c2ccc(C(C)=O)cc2)cc1	/	i	/	/
CN(C)CC#CCOC(c1ccccc1)c1ccccc1	/	i	50%*	i
COc1ccc2ccccc2c1CNC(C)CCc1ccccc1 (stereo not drawn)	/	i	40%*	i
O=C(Nc1cccc(OC(F)(F)F)c1)c1ccc(Br)o1	11*	i	i	i	CHO-K1 ctr=12*;KCNQ1 sel pot=-20;KCNQ2 pot confirm=-2;Kir21 spec=-32;KCNQ2 W236L MoA=22%*
CC(C)(C)OC(=O)NCCc1nnc(SCc2ccccc2)o1	/	i	45%*	77%*
COc1cccc(CNc2ccc3[nH]c(=O)[nH]c3c2)c1OCc1ccccc1F	5.1	i	66%*	i
Cn1cc(CCC(=O)NC2CC(C)(C)Cc3c2cnn3-c2ccc(F)cc2)cn1 (stereo not drawn)	/	i	/	/
COc1ccc(C(=O)O)cc1NC(=S)NC(=O)C(c1ccccc1)c1ccccc1	/	i	/	/
SMILES	KCNQ2 enhance	KCNQ2 block	Kir21 conf inh	HEK293 Tl flux	others
CN(C)c1nc2c(c(=O)[nH]c(=O)n2C)n1CCCc1ccccc1	0.04	i	/	/
O=[N+]([O-])c1c(Nc2ccccc2O)cc(Cl)c2nonc12	-16	-16*	71%*	46%*
O=C(Nc1cccc(F)c1)N(Cc1ccc(Cl)cc1)CC(O)C(F)(F)F (stereo not drawn)	6.7*	i	i	i	CHO-K1 ctr=-1;KCNQ1 sel pot=40*;KCNQ2 pot confirm=14*;Kir21 spec=-27;KCNQ2 W236L MoA=i
CCOc1ccc(OCc2ccc(C(=O)N3CCCCC3)o2)cc1	0.18	i	/	/
CCN(CC)c1ccc(/C=C/c2ccc3ccc(OC)cc3[n+]2CC)cc1	-7.6	-7.6*	i	i
COc1cc(C(C)=O)ccc1OCC(=O)OCCCOC(=O)COc1ccc(C(C)=O)cc1OC	0.65	i	/	/
COc1ccc(NC(=O)Oc2cc(C)ccc2C(C)C)cc1	/	i	/	/
CC1(C)CC(C(CCN(Cc2ccccc2)C(=O)c2ccco2)c2ccc(F)cc2)CCO1 (stereo not drawn)	/	i	/	/
CC(=O)Nc1ccc(/C(C)=N/Nc2nc(N3CCOCC3)nc(N3CCOCC3)n2)cc1	/	i	/	/
O=C(NCc1ccc(F)cc1)C1(S(=O)(=O)c2ccc(Cl)cc2)CC1	/	i	/	/
Cc1ccc(C(=O)O)cc1N1C(=O)c2cccc3c([N+](=O)[O-])ccc(c23)C1=O	/	i	/	/
Cc1ccc(C)c(Cn2ncc3ccccc32)c1	/	i	/	/
O=[N+]([O-])c1c(Nc2ccc(O)cc2)cc(Cl)c2nonc12	-10	-10*	66%*	i
O=C(NCCO)/C(=C/c1ccc2c(c1)OCO2)NC(=O)c1ccc(Br)cc1	/	i	/	/
Fc1cccc(NCCc2c[nH]c3ccccc23)n1	1.1	i	/	/
CSCc1ccc(C(=O)N2CCCC(Nc3ccc(F)cc3)C2)o1 (stereo not drawn)	/	i	50%*	i
CCOC(=O)Cn1ccc(NC(=O)c2ccc(F)cc2)n1	0.15	i	/	/
C=CCn1c(CSCc2ccccc2)nnc1SCC(=O)N1CCN(c2ccccc2)CC1	/	i	/	/
CC(C)[C@H](NC(=O)N1c2ccccc2NC(=O)[C@@H]1C(C)C)C(=O)N[C@H](Cc1ccccc1)C(=O)O	0.59	i	/	/
Cc1nc(N2CCN(c3ccccc3)CC2)nc2c1C(=O)CC(C)C2 (stereo not drawn)	/	i	/	/
CC(C)c1ccc(C(=O)N(c2ccccn2)C(C)c2ccco2)cc1 (stereo not drawn)	/	i	/	/
CCCCCCCCN1[C@@H](CC(=O)OCC)c2cc(F)ccc2S1(=O)=O	/	i	/	/
Cc1cc(C(C)(C)C)cc(C)c1Cn1c2[n+](c3ccc(C(F)(F)F)cc31)CCCCC2	/	i	46%*	i
COc1cc(NC(=O)c2cc(-c3ccccc3)on2)cc(OC)c1OC	/	i	/	/
